The structures appear in SMILES notation. Calls of active or inactive are those of the source. The calls were made as follows: active = hit-call score of the fitted dose curve at least 0.9, where 1 is the maximum; inactive = score below 0.9.

The experiment can be described thus: APR_HepG2_p53Act_72hr: Apredica 72-hour HepG2 Assay for p53 Activation (AID 2282923).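 Also: average cellular p53 protein immunofluorescence intensity in HepG2 cells.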 The settings on record: high-content imaging, actives raise or lower the signal. As to the method:
APR_HepG2_72hr is a cell-based, multiplexed-readout assay that uses HepG2, a human liver cell line, with measurements taken at 72 hours after chemical dosing in a 384-well plate.APR_HepG2_p53Act_72hr is one of 10 assay component(s) measured or calculated from the APR_HepG2_72hr assay. It is designed to make measurements of dna content, a form of viability reporter, as detected with fluorescence intensity signals by HCS Fluorescent Imaging technology.Data from the assay component APR_HepG2_p53Act_72hr was analyzed into 1 assay endpoint. This assay endpoint, APR_HepG2_p53Act_72hr, was analyzed with bidirectional fitting relative to DMSO as the negative control and baseline of activity. Using a type of viability reporter, measures of protein for gain or loss-of-signal activity can be used to understand the signaling at the pathway-level as they relate to the gene TP53. Furthermore, this assay endpoint can be referred to as a primary readout, because this assay has produced multiple assay endpoints where this one serves a signaling function. To generalize the intended target to other relatable targets, this assay endpoint is annotated to the dna binding intended target family, where the subfamily is tumor suppressor.
Cells were treated with dimethyl sulfoxide (DMSO) as a solvent control at a final concentration of 0.5% v/v or with compounds in DMSO with a resulting final DMSO concentration of 0.5% v/v. Compound treatment was done at concentrations of 0.39, 0.78, 1.56, 3.12, 6.24, 12.5, 25, 50, 100, and 200 uM in duplicate on each plate. Cells were treated with compounds for 1, 24, or 72 hr. Carbonyl […] m-chloro-phenylhydrazone (CCCP) and taxol were used as positive controls for mitochondrial function and cytoskeletal stability, respectively; DMSO served as the negative control for this experiment. Cells were fixed by the direct addition of 50 uL formaldehyde in Hank's Balanced Salt Solution (HBSS) to a final concentration of 3.7%. After incubation in the fixation medium for 30 min at room temperature (293-298 K), cells were rinsed twice with HBSS and treated with cell permeabilization buffer (16 uL of 0.5% Triton X-100) for 10 min at room temperature (293-298 K) before labeling. For mitochondrial membrane potential and mitochondrial measurements, pre-fixed cells were incubated with 50 uL of MitoTracker Red CMXRos (Invitrogen) at a concentration of 250 nM for 30 min before fixation. In the remaining cases, post-fixed cells were labeled by incubation with a multiplexed mixture of primary antibodies in HBSS for 60 min at room temperature (293-298 K) to detect immunoreactivity of c-Jun (1:500), phospho-histone H3 (1:100), phospho-histone H2A.x (1:200), p53 (1:400), alpha-tubulin (1:200) and Hoechst 33342 (2 ug/mL). Cells were labeled for multiplexed imaging on two separate plates: a) Hoechst 33342, MitoTracker Red, phospho-histone H3, and alpha-tubulin, and b) Hoechst 33342, phospho-histone H2A.x, and c-Jun. A final rinse with HBSS (50 uL) was performed before analysis. The primary and secondary antibodies for the proteins were phospho-histone H3 (rabbit anti-phospho-histone H3 and FITC-donkey anti-rabbit IgG), phospho-histone H2A.x (mouse anti-phospho-histone H2A.x and FITC-donkey anti-mouse IgG), c-Jun (rabbit anti-phospho-c-Jun and Cy3-donkey anti-rabbit IgG), p53 (sheep anti-p53 and Cy5-donkey anti-sheep IgG), alpha-tubulin (mouse anti-alpha-tubulin and Cy5-donkey anti-mouse IgG). These antibodies are available as the CellCiphr HepG2 assay kit (Millipore).Digital images of each well were captured using a Cellomics ArrayScan VTI (Thermo Scientific Cellomics) (0.8 NA objective, 0.63x optical coupler, and XF-93 filter set) at 20x magnification. The images were acquired using the autofocus feature of the ArrayScan instrument, which entails the following steps. First, the camera focuses on channel 1 (Hoechst 33342), where nuclei are identified. Second, a Z offset of 1 um is used for capturing mitochondria (MitoTracker Red). […]
Turning to `c1ccc2cc3ccccc3cc2c1`, the compound was classed as inactive. The term AC50 denotes the concentration giving half of the maximal activity seen. As for `CCc1ccc(O)c(C(C)(C)C)c1`, the AC50 was 71.6 µM (active).

On to `OC(CCl)CCl`, for which the compound was classed as inactive. Same read-out and setting: to `OCCOCCOCCO` belongs “inactive”; to `Cn1c(=O)c2[nH]cnc2n(C)c1=O`, “inactive”. For `CCCCN1C(=O)[C@@H]([C@H](O)C2CCCCC2)NC(=O)C12CCN(Cc1ccc(Oc3ccc(C(=O)O)cc3)cc1)CC2`, the AC50 was 38.7 µM (active). For `CCCCCCCCCCCCCCCCOS(=O)(=O)O`, the result was inactive. Still for that read-out and setting: with `CCCCCCCC/C=C\CCCCCCCC(=O)OC[C@@H](O)[C@H]1OC[C@H](O)[C@H]1O` the entry was “inactive”; with `CCc1cccc(CC)c1N`, “inactive”. Consider `c1ccc(C(O[C@@H]2CCCN(CCc3ccc4c(c3)OCO4)C2)c2ccccc2)cc1`, for which the AC50 is 63.3 µM (active). As for `Cn1cc[nH]c1=S`, the compound was called inactive.

In the case of `O=C1CN(N=Cc2ccc([N+](=O)[O-])o2)C(=O)N1`, the AC50 is 46.8 µM (active). Turning to `O=S1(=O)CCCO1`, the compound was called inactive. In the case of `CCCCOC(=O)c1ccccc1`, the call was inactive. Still for that read-out and setting: with `CCCCC(CC)C(=O)OCCOCCOCCOC(=O)C(CC)CCCC` (centres undefined) the entry was “inactive”; with `C=CN1CCCC1=O`, “inactive”. Same read-out and setting: with `c1ccc2ncccc2c1` the entry was “inactive”. `CCCCCCCCCCCCCCO`: the AC50 was 104 µM (active).

Consider `CC(=O)c1ccccc1`, for which the result was inactive.

Consider `O=C(O)c1ccc2c(c1)nc(C(=O)NC1CCN(C3CC3)CC1)n2Cc1cc(-c2ccc(Cl)s2)on1`, for which the compound was classed as inactive. On the same count and under the same terms, with `CCCCCCCC1CCC(=O)O1` (centres undefined) the entry was “inactive”; with `C[C@]12C=CC(=O)C=C1CC[C@H]1[C@@H]3C[C@@H](O)[C@](O)(C(=O)CO)[C@@]3(C)C[C@H](O)[C@@]12F`, “inactive”; with `NNC(=O)c1ccncc1`, “inactive”. On the same count and under the same terms, with `CCCc1ccccc1` the entry was “inactive”; with `CCn1nc(C)c2c1C(=O)NCC(c1ccc(O)cc1)=N2`, “inactive”.

As to `CCN(CC)C(=S)SSC(=S)N(CC)CC`, the AC50 is 12 µM (active). With `CCOC(N)=O`, the result was inactive. Same read-out and setting: to `OC(Cn1cncn1)(Cn1cncn1)c1ccc(F)cc1F` belongs “inactive”. `CC1(C)C(=O)N(Cl)C(=O)N1Cl`: the call was inactive. Still for that read-out and setting: to `CC(C)c1nnc2ccc(-c3ocnc3-c3cc(F)ccc3F)cn12` belongs “inactive”; to `CCCCCCCCN(C)C`, “inactive”. On the same count and under the same terms, to `CCCCCCCCCC` belongs “inactive”. As to `O=C(O)c1cccc(C[C@@H]2COc3ccc(OCc4nc5cc(F)ccc5s4)cc3[C@@H]2O)c1`, the AC50 is 73.1 µM (active).

As for `NC(=O)NN=Cc1ccc([N+](=O)[O-])o1`, the AC50 is 67.3 µM (active).
